Sampled rows, rich in hits. Any-hit rate of the full collection: about 11%.
VACV Venus inh – vaccinia inhibition (Venus reporter); Vaccinia virus Venus reporter expression, fluorescence; Potency, µM (top dose mostly 36.5 µM), actives largely listed as inhibitors; actives 0.46% (n = 330,000); calls by dose curve; tested in A549 cells; also: nearly all actives have a fitted effect of over 30% in size
NS1 function inh – influenza NS1 inhibition. actives 0.4% (n = 270,000). AID 2326. Potency, µM (titrated, usually from 46.1 µM); calls by dose curve; also: actives are rising curves; nearly all actives have a fitted effect of over 50% in size
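Recovery from NS1-induced slow growth read by OD600 in budding yeast switched to galactose assay medium (pH 6.0, -URA) at 1:100 dilution. Compound 23 nl per well; the matching strain lacking NS1 serves as control.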
HCV inhibitor – inhibitors of hepatitis C virus infection. Huh7.5.1 HCVcc-Cre infection, luciferase reporter, 44 h. Potency, µM (doses to about 41.8 µM), hits mostly inhibitors. actives 3.4% (n = 340,000)
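HCVcc-Cre virus at an moi near 0.5 was added right after compound to cells cultured 4 h from seeding (1,000 cells/well). Luciferase activity was determined 44 h later, 15 min after substrate addition at RT.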
Pf growth 96h – P. falciparum growth inhibition at 96 hours; actives 6.9% (n = 320,000); Potency, µM (highest dose often 28.7 µM), most hits filed as inhibitors; AID 504834; P. falciparum luciferase reporter growth, 96 h
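Luminescence readout: decreased luciferase signal marks inhibited growth of reporter-expressing P. falciparum in infected red cells (2% hematocrit, 0.05% parasitemia final), exposed to compound two generations (96 h, 37 C, 5% CO2).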
VACV mCherry inh – vaccinia inhibition (mCherry reporter); Vaccinia virus mCherry reporter infection, fluorescence; Potency, µM (top dose mostly 36.5 µM), usual class: inhibitors; actives 0.63% (n = 310,000); AID 720579; calls by dose curve; tested in A549 cells; also: nearly all actives have a fitted effect of over 35% in size
Pf growth 48h – P. falciparum growth inhibition at 48 hours (one generation). P. falciparum luciferase growth in erythrocytes, 48 h. AID 504832. Potency, µM (titrated, usually from 28.7 µM), hits mostly inhibitors. actives 5.9% (n = 310,000)
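Firefly luciferase activity from engineered P. falciparum reports growth; inhibitors lower the luminescent signal. Cultures contained 2% hematocrit erythrocytes at 0.1% final parasitemia.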
Each line names hits and unclear results; the compound was inactive in the other large screens. Unless noted, calls follow the shape of the dose curve; as a rule, active = well fitted inhibition curve with a large enough effect; inconclusive = small, poorly fitted or top-dose-only effect, or another doubt; inactive = no such curve, though single readings can be large or run the other way.

O=C(O)c1cccc(Cn2c(Cl)c(/C=N/NC(=O)c3ccccc3)sc2=O)c1	none (no result: VACV mCherry inh)
CCOC(=O)c1c(NC(=O)CN(CC)CC)sc2c1CCN(C(=O)OCC)C2	VACV Venus inh inconclusive, HCV inhibitor 2.82µM, Pf growth 96h 8.28µM, VACV mCherry inh inconclusive, Pf growth 48h 9.28µM
CCc1ccc(-c2csc(NC(=O)Oc3ccccc3)n2)cc1	Pf growth 96h 12µM, VACV mCherry inh inconclusive
CC(C)(C)c1cc(N/C=C\c2nnnn2-c2ccc(Br)cc2)no1	none (no result: VACV Venus inh, VACV mCherry inh)
CC1CCCCC1NC(=O)COc1cccnc1[N+](=O)[O-] (configuration not stated)	none (no result: NS1 function inh, Pf growth 96h, Pf growth 48h)
CCOC(=O)c1cnc2ccc(OCC)cc2c1NCCN1CCOCC1	Pf growth 96h inconclusive, Pf growth 48h inconclusive
Cc1nc(CCNC(=O)Cc2ccc(Cl)cc2)cs1	none
CCOC(=O)c1c(CNc2ccncc2)n(C)c2cc(Br)c(O)cc12	Pf growth 48h 0.33µM (no result: VACV Venus inh, NS1 function inh, VACV mCherry inh)
CCN(CC)CCNC(=O)CSc1c2c(nc3cc(Cl)ccc13)CCCC2	HCV inhibitor 10µM, Pf growth 48h inconclusive (no result: NS1 function inh)
CCOC(=O)C(NCc1ccc(F)cc1)(NC(=O)c1ccccc1)C(F)(F)F (configuration not stated)	Pf growth 96h 10µM (no result: VACV Venus inh, VACV mCherry inh)
CS(=O)(=O)Cc1cc(Sc2ccccc2)nc(-c2ccncc2)n1	HCV inhibitor 3.16µM (no result: NS1 function inh)
CCOCCCN(C)C1CCN(C(=O)c2oc3ccccc3c2NC(=O)c2cccc([N+](=O)[O-])c2)CC1	HCV inhibitor 14µM, VACV mCherry inh inconclusive, Pf growth 48h inconclusive
c1ccc2c(c1)NC1(CCCCCC1)n1c-2nc2ccccc21	none (no result: VACV Venus inh, Pf growth 96h, VACV mCherry inh)
CCCCC(CC)CNCC(O)c1ccccc1 (configuration not stated)	Pf growth 96h inconclusive, Pf growth 48h inconclusive (no result: NS1 function inh)
COCCN1C(=O)CCC1(C)c1nnnn1-c1c(C)cccc1C (configuration not stated)	none (no result: NS1 function inh, HCV inhibitor, Pf growth 96h, Pf growth 48h)
Cc1ccc(CNC(=O)c2ccc3c(=O)n4c(-c5ccc(C)cc5)csc4nc3c2)cc1	none
COc1ccccc1C(=O)NC(=O)COC(=O)c1ccc(Cl)nc1	none (no result: NS1 function inh)
Cc1ccccc1-c1nc(NCCN(C)C)nc2ccsc12	none (no result: NS1 function inh, HCV inhibitor, Pf growth 96h, Pf growth 48h)
COc1ccccc1NC(=O)CSc1nnc2ccccn12	none (no result: VACV Venus inh, NS1 function inh, VACV mCherry inh)
COc1ccc(CC(=O)NCC(c2ccc(Cl)cc2)N2CCOCC2)cc1 (configuration not stated)	none (no result: NS1 function inh, HCV inhibitor, Pf growth 96h, Pf growth 48h)
CN(C)/C=C(\C(=O)c1ccccc1)c1nnnn1-c1ccccc1	none
COc1ccc(CNC(NC(=O)c2ccccc2)(C(F)(F)F)C(F)(F)F)cc1	HCV inhibitor inconclusive, Pf growth 96h inconclusive, Pf growth 48h 12µM
OC(CNCCc1ccccc1)c1ccccc1 (configuration not stated)	Pf growth 96h 5.9µM, Pf growth 48h 5.9µM
CCOC(=O)C(=Cc1ccc(N(C)C)cc1)C(=O)c1ccccc1	none (no result: NS1 function inh, HCV inhibitor, Pf growth 96h, Pf growth 48h)
CCn1c(=N)c(S(=O)(=O)c2ccc(C)cc2)cc2c(=O)n3ccccc3nc21	Pf growth 96h inconclusive (no result: VACV Venus inh, HCV inhibitor, VACV mCherry inh)
CCCCCCCCCCCCCCCCCC[N+](C)(C)CCC[Si](OC)(OC)OC	none (no result: VACV Venus inh, NS1 function inh, HCV inhibitor, VACV mCherry inh)
COc1ccc(C(CCN2CCOCC2)c2c(OC)cc(OC)c3c(-c4ccccc4)cc(=O)oc23)cc1 (configuration not stated)	VACV Venus inh inconclusive, HCV inhibitor 32µM (no result: NS1 function inh, Pf growth 96h, Pf growth 48h)
Cc1ccc(-n2ncc(C(=O)N3CCN(c4ncccn4)CC3)c2C2CCN(C(=O)OC(C)(C)C)CC2)cc1	none (no result: NS1 function inh, HCV inhibitor, Pf growth 96h, Pf growth 48h)
COc1ccc(C(CCN2CCCC(C)C2)c2c(OC)cc(OC)c3c(-c4ccccc4)cc(=O)oc23)cc1 (configuration not stated)	VACV Venus inh inconclusive, Pf growth 96h 5.9µM, Pf growth 48h 12µM
Cc1cc(C)n2nc(C(=O)N3CCOCC3)nc2n1	Pf growth 96h inconclusive
Cc1occc1C(=O)N/N=C/c1ccc(-c2ccccc2)cc1	none
COc1cc(NS(=O)(=O)c2cc3[nH]c(=O)c(=O)[nH]c3cc2C)cc(OC)c1OC	Pf growth 48h inconclusive
O=C(COc1ccc(F)cc1Cl)Nc1cccc(S(=O)(=O)N2CCCC2)c1	HCV inhibitor 10µM, Pf growth 96h inconclusive, Pf growth 48h inconclusive (no result: VACV Venus inh, NS1 function inh, VACV mCherry inh)
CC(=O)OC(C(=O)NC1CCCCC1)c1ccccc1F (configuration not stated)	Pf growth 96h 9.3µM

Bioassay records as filed in PubChem BioAssay.
